Gal4-VP16 FLuc = counter-screen for ROR gamma inhibitors: Gal4-VP16 reporter. Drosophila S2 Gal4-VP16 UAS-luciferase, luminescence, 20 h. Potency, µM (titrated, usually from 53.6 µM), actives largely listed as inhibitors. 310,000 tested, 3.5% active;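 further: Gal4-VP16 expression switched on by copper sulfate through the metallothionein promoter; nearly all actives have a fitted effect of over 50% in size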
12-LOX inh = inhibitors of human 12S-lipoxygenase ALOX12 | P18054 | 580,000 tested, 1.1% active | Potency, µM (series often up to 108 µM), actives largely listed as inhibitors | purified 12hLO, xylenol orange hydroperoxide absorbance
Target sequence (P18054 whole entry, looked up): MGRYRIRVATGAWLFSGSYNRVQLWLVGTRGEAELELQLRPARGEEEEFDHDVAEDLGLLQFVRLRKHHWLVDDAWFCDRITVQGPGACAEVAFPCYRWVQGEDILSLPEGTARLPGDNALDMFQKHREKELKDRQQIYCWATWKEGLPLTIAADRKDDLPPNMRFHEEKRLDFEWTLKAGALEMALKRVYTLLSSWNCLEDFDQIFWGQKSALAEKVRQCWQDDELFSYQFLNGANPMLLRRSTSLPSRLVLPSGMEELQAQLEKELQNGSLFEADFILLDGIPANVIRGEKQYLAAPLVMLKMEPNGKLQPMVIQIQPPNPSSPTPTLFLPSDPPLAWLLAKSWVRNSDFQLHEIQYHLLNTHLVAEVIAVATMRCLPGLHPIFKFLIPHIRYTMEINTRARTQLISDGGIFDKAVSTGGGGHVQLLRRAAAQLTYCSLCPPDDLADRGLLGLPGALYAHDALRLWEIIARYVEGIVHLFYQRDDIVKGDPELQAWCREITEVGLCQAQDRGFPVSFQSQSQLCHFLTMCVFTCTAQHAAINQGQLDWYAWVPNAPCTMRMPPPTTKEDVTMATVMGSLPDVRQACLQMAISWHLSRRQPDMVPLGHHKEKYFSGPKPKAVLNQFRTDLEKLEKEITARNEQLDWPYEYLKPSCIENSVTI
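Purified human 12hLO at 150 nM in 25 mM Hepes, 0.01% Triton X-100, pH 7.0, preincubated 15 min at room temperature with compound. Reaction started with 40 uM arachidonic acid, 30 min at room temperature. Hydroperoxide measured by Fe-xylenol orange, 573/405 nm absorbance ratio.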
TDP1 cell noCPT = qHTS for Inhibitors of human tyrosyl-DNA phosphodiesterase 1 (TDP1): qHTS in cells in absence of CPT | DT40 Tdp1-/- hTDP1 cells, no CPT, ATP luminescence, 48 h | Potency, µM (series often up to 46.2 µM), usual class: inhibitors | 420,000 tested, 15% active; further: nearly all actives have a fitted effect of over 55% in size
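Cells were dispensed at 400 per well, compounds added by pin tool, plates incubated ≥48 hr at 37 °C, then CellTiter-Glo added for 30 min at room temperature before luminescence reading. Line: DT40 Tdp1-/- complemented with hTDP1; camptothecin omitted.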
RORg inh = ROR gamma (mouse) transcription inhibition; P51450; Drosophila S2 Gal4-RORgamma UAS-luciferase reporter, 20 h; Potency, µM (highest dose often 53.6 µM), actives largely listed as inhibitors; 310,000 tested, 5.4% active; further: nearly all actives have a fitted effect of over 60% in size
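Luciferase reporter read in Schneider cells carrying Gal4-RORγ (mouse) and UAS-Photinus luciferase; cells given compound 1 h before 700 uM copper sulfate induction, then incubated 20 h at ambient temperature.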
ELG1 DNA repair = ELG1-dependent DNA repair inhibition; 330,000 tested, 2.3% active; HEK293T ELG1-luciferase reporter, luminescence, 16 h; DNA damage induced by 5-fluorouridine; Potency, µM (highest dose often 46.1 µM), hits mostly inhibitors; further: nearly all actives have a fitted effect of over 55% in size
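Quantitative HTS, concentration-response format. 2,000 cells/well co-treated with 5-fluorouridine and compound, 16 hr in 5% CO2 at 37 °C; ONE-Glo luminescence read after 30 min.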
TDP1 cell CPT = DT40-hTDP1 cell growth loss with CPT | AID 686979 | 420,000 tested, 12% active | Potency, µM (top dose mostly 46.2 µM), hits mostly inhibitors | chicken DT40 Tdp1-/-;hTDP1 cells + 20 nM CPT, ATP luminescence, 48 h; further: nearly all actives have a fitted effect of over 55% in size
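Cell growth measured by CellTiter-Glo luminescence after a minimum 48 h, 37 C compound exposure with 20 nM CPT in Tdp1-knockout DT40 cells stably expressing hTDP1, seeded 400/well; qHTS titration format.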
Each line names hits and unclear results; the compound was inactive in the other large screens. This is a sample that favours compounds with a hit; in the whole collection about 15% have one here. The call rests on the fitted dose curve; in most records, active means well fitted curve in the direction sought with a large enough effect; inconclusive means small, poorly fitted or top-dose-only effect, or another doubt; inactive means no such curve, though single readings can be large; an effect the other way counts as inactive or inconclusive.

CCn1c(CNC(=O)C23CC4CC(CC(C4)C2)C3)nnc1SCC(=O)Nc1ccc(F)cc1	TDP1 cell CPT inconclusive (no result: Gal4-VP16 FLuc, RORg inh, ELG1 DNA repair)
Cc1ccc2c(c1)SCC(=O)N2CC(=O)N(C)Cc1ccoc1	none (no result: Gal4-VP16 FLuc, TDP1 cell noCPT, RORg inh, ELG1 DNA repair, TDP1 cell CPT)
Cc1ccoc1C(=O)N1CCCn2ccnc2C1c1cnn(C)c1 (stereo not given)	none (no result: Gal4-VP16 FLuc, TDP1 cell noCPT, RORg inh, ELG1 DNA repair, TDP1 cell CPT)
OC(CN1CCN(Cc2ccc3c(c2)OCO3)CC1)c1c[nH]c2ccccc12 (stereo not given)	TDP1 cell noCPT inconclusive, ELG1 DNA repair 13µM, TDP1 cell CPT 12µM
CCCCCC1CCC(c2ccc(-c3ccc(OCCC)cc3F)nc2)CC1 (stereo not given)	none (no result: Gal4-VP16 FLuc, TDP1 cell noCPT, RORg inh, ELG1 DNA repair, TDP1 cell CPT)
O=C(C[C@H]1C/C=C\CC[C@@H](Cc2ccc(F)cc2)C(=O)OC[C@H]2CCCN2C1=O)N[C@@H](CO)Cc1ccccc1	12-LOX inh inconclusive, TDP1 cell noCPT 15µM, TDP1 cell CPT inconclusive (no result: Gal4-VP16 FLuc, RORg inh)
Cc1cc(C)cc(-n2c(C)cc(/C=N/NC(=O)c3ccncc3)c2C)c1	RORg inh 7.08µM
CCc1nc2n(n1)C1(CCCCC1)[C@@H]1CCCC[C@@H]1N2C(=O)CC(C)C	none (no result: Gal4-VP16 FLuc, TDP1 cell noCPT, RORg inh, ELG1 DNA repair, TDP1 cell CPT)
Cc1ccc(CN2C[C@@H](CO)[C@H](c3nc(C)no3)C2)cc1	none (no result: Gal4-VP16 FLuc, TDP1 cell noCPT, RORg inh, ELG1 DNA repair, TDP1 cell CPT)
CNC(=O)c1ccc(/C=C/C(=O)N(Cc2ccsc2)C2CC2)cc1	none (no result: Gal4-VP16 FLuc, TDP1 cell noCPT, RORg inh, ELG1 DNA repair, TDP1 cell CPT)
COc1ccc(-c2noc(N3CCC(C(=O)NCc4ccc(Cl)cc4)CC3)n2)cc1	Gal4-VP16 FLuc inconclusive, TDP1 cell noCPT inconclusive, RORg inh inconclusive, ELG1 DNA repair inconclusive
Cc1cc(CNC(=O)c2ccncc2)c2[nH]c(-c3ccccc3)c(C)c2c1	none (no result: Gal4-VP16 FLuc, TDP1 cell noCPT, RORg inh, ELG1 DNA repair, TDP1 cell CPT)
COC(=O)c1cnc(N2CCN(c3ccccn3)CC2)c2ccccc12	none (no result: Gal4-VP16 FLuc, TDP1 cell noCPT, RORg inh, ELG1 DNA repair, TDP1 cell CPT)
S=C(NCc1ccc(Cl)cc1)NCc1ccco1	Gal4-VP16 FLuc 10µM, 12-LOX inh inconclusive, RORg inh 7.1µM
CCCCCCCNC(=O)C1(CC2CC(c3ccc(Cl)cc3)=NO2)CCN(C(=O)OC(C)(C)C)CC1 (stereo not given)	TDP1 cell noCPT 21µM, ELG1 DNA repair inconclusive, TDP1 cell CPT inconclusive
OC(CNC1CCCc2ccccc21)COc1ccc2ccccc2c1 (stereo not given)	12-LOX inh inconclusive, TDP1 cell noCPT 21µM, TDP1 cell CPT inconclusive
CC(C)c1nc2n(n1)C1(CCCCC1)[C@@H]1CCCC[C@@H]1N2	TDP1 cell noCPT 23µM, TDP1 cell CPT inconclusive (no result: Gal4-VP16 FLuc, RORg inh, ELG1 DNA repair)
COc1cc(/C=C/C(=O)C2C(=O)C=C(C)OC2=O)cc(OC)c1O (stereo not given)	12-LOX inh inconclusive, TDP1 cell noCPT inconclusive, ELG1 DNA repair 2.59µM, TDP1 cell CPT inconclusive
Cc1ccc(S(=O)(=O)Nc2ccc3c(c2)CCC3)cc1	TDP1 cell noCPT 16.4µM, TDP1 cell CPT 14.6µM
CC(Sc1nnnn1-c1ccccc1)C(=O)Nc1ccccc1-c1ccccc1 (stereo not given)	TDP1 cell noCPT inconclusive, ELG1 DNA repair inconclusive, TDP1 cell CPT inconclusive
CC(C)[C@@H]1C(=O)N(S(C)(=O)=O)[C@H]2CCN(C(=O)/C=C\CN3CCCCC3)[C@@H]12	TDP1 cell noCPT inconclusive, TDP1 cell CPT 33µM (no result: ELG1 DNA repair)
CC(OC(=O)c1ccncc1)C(=O)Nc1cccc([N+](=O)[O-])c1 (stereo not given)	none
CN(C)c1cccc(-c2cc(Nc3ccc(C(C)(C)C)cc3)ncn2)c1	TDP1 cell noCPT inconclusive, TDP1 cell CPT 20.6µM (no result: Gal4-VP16 FLuc, RORg inh, ELG1 DNA repair)
CCOC(=O)C1=C(O)/C(=C\c2ccc(OC)c(OC)c2)N=C1C	none
O=c1[nH]c(=O)n([C@H]2C[C@@H](O)[C@@H](CO)O2)cc1F	TDP1 cell noCPT 1.6µM, TDP1 cell CPT 5µM (no result: Gal4-VP16 FLuc, RORg inh, ELG1 DNA repair)
N#Cc1cccc(-c2ccc3ncnc(NCc4ccccc4)c3c2)c1	Gal4-VP16 FLuc inconclusive, 12-LOX inh inconclusive, TDP1 cell noCPT 25.9µM, RORg inh inconclusive, TDP1 cell CPT inconclusive (no result: ELG1 DNA repair)
COc1ccc(F)cc1S(=O)(=O)NCCc1csc2nc(-c3cccc(C)c3)nn12	TDP1 cell noCPT inconclusive, TDP1 cell CPT inconclusive (no result: Gal4-VP16 FLuc, RORg inh, ELG1 DNA repair)
CCN(CC)c1nc(C#N)cc(-c2ccc(OC)cc2)n1	TDP1 cell noCPT 10.3µM, ELG1 DNA repair inconclusive, TDP1 cell CPT 8.2µM
COc1ccc(-c2nc(CN3CCC(C(=O)NCCCN4CCN(c5ccccc5F)CC4)CC3)c(C)o2)cc1OC	TDP1 cell noCPT 1.16µM, TDP1 cell CPT inconclusive (no result: Gal4-VP16 FLuc, RORg inh, ELG1 DNA repair)

Source: PubChem BioAssay (National Center for Advancing Translational Sciences (NCATS))
